Data from PubChem BioAssay.
Calls of active or inactive are those of the source. Unless noted, the rule behind the calls is not given here.

Legend:
[1] = resazurin metabolic signal in HepG2 cells – cell-based, resazurin fluorescence, 24 h, PK04 Diversity Set, profiling panel (AID 1172); settings: HepG2 viability, higher = more signal; note: test concentration not given here
[2] = budding yeast growth changes without added modifier – OD600, strain BY4716, 24 h, basal condition, primary screen (AID 1173); settings: S. cerevisiae BY4716 growth, OD600, 24 h; higher = more signal, called active from +8 up or from −8 down
[3] = viability profiling in MM1S myeloma cells – cell-based, resazurin fluorescence, basal, 24 h, PK04 Diversity Set, profiling panel (AID 1174); settings: higher = more signal, called active from +8 up or from −8 down;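 note: MM1S multiple myeloma cell line; test concentration not given here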
[4] = target: Dihydroorotate dehydrogenase (quinone), mitochondrial (Plasmodium falciparum (isolate 3D7)) (UniProt Q08210); assay: inhibition of P. falciparum DHODH – biochemical, C-terminal His tag, absorbance 600 nm, primary screen (AID 1175); settings: PfDHODH enzyme, DCIP absorbance 600 nm; higher = more signal, called active from +8 up or from −8 down;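 note: recombinant parasite enzyme with a five histidine tag at its C terminus; test concentration not given here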
[5] = inhibition of PAO1 biofilm formation – strain PAO1, LB-PBS medium, absorbance 600 nm, primary screen (AID 1176); note: test concentration not given here; settings: P. aeruginosa PAO1 growth/biofilm, A600, 12 h; higher = more signal
[6] = growth modulation of vineyard yeast isolate – strain RM11-1a, OD600, basal, 24 h, primary screen (AID 1177);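 note: cultures grown under basal conditions with no added stressor; test concentration not given here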; settings: S. cerevisiae RM11-1a growth, OD600, 24 h; higher = more signal, called active from +8 up or from −8 down
[7] = growth of efflux-deficient E. coli DRC39 – strain DRC39, OD650, 24 h, E. coli filamentation inducers, primary screen (AID 1178);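 note: growth measured as culture turbidity by optical density at 650 nm; test concentration not given here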; settings: E. coli DRC39 acrAB, higher = more signal, called active from +8 up or from −8 down
[8] = growth of efflux-deficient E. coli DRC39 – strain DRC39, OD650, 48 h, E. coli filamentation inducers, primary screen (AID 1179);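 note: screen aims at cell division blockers that make cells filament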; settings: E. coli DRC39 delta-acrAB growth, higher = more signal, called active from +8 up or from −8 down
[9] = viability profiling in RPMI8226 myeloma cells – cell-based, resazurin fluorescence, basal, 24 h, PK04 Diversity Set, profiling panel (AID 1180); settings: higher = more signal;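 note: RPMI8826 multiple myeloma cell line at 5000 cells per well; test concentration not given here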
[10] = target: E3 ubiquitin-protein ligase XIAP (Homo sapiens) (UniProt P98170); assay: small molecules binding XIAP protein – biophysical, small-molecule microarray, fluorescence 635 nm, primary screen (AID 1181); settings: higher = more signal;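 note: score merges 667 nm emission and signal to noise over triplicate slides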
E3 ubiquitin-protein ligase XIAP (Homo sapiens), sequence (P98170 whole entry, looked up): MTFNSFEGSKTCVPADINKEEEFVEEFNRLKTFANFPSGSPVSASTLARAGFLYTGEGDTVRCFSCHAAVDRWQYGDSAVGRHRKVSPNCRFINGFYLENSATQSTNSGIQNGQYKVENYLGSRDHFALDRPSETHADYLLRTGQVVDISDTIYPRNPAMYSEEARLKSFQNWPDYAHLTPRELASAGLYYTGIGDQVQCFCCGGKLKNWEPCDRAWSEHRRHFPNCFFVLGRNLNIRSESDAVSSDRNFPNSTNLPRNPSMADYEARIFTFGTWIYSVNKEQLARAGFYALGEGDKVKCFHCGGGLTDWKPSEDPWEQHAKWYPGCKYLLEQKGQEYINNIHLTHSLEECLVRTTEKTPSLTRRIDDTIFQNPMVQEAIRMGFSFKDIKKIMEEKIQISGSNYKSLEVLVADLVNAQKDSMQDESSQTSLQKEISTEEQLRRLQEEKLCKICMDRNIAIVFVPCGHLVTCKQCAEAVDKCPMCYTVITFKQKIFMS

Dihydroorotate dehydrogenase (quinone), mitochondrial (Plasmodium falciparum (isolate 3D7)), sequence (Q08210 whole entry, looked up): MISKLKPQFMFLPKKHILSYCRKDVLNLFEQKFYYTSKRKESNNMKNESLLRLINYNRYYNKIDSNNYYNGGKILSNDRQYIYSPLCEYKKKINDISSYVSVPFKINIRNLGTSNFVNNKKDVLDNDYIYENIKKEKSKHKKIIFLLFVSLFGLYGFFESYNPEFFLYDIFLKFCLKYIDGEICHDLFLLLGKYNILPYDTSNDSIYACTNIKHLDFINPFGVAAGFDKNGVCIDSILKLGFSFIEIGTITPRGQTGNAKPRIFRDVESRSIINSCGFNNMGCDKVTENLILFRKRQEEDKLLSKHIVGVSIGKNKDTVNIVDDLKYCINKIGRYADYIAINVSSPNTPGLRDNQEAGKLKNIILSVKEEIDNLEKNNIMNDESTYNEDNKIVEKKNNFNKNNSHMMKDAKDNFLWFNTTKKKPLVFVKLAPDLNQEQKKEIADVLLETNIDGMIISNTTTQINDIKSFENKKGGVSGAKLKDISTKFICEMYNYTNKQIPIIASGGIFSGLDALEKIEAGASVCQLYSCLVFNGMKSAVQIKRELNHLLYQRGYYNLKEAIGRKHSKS

| Compound | z-score [1] | z-score [2] | z-score [3] | composite z-score [4] | z-score [5] | z-score [6] | z-score [7] | z-score [8] | z-score [9] | composite z-score [10] |
| --- | --- | --- | --- | --- | --- | --- | --- | --- | --- | --- |
| COc1cc2c(cc1OC)CN(C(=O)[C@@H]1[C@H]3C(=O)O[C@H](c4ccccc4)[C@H](c4ccccc4)N3[C@H](c3ccccc3OCCO)[C@@]13C(=O)Nc1ccc(C#CCCO)cc13)CC2 | 0.0986 | 1.28 (inactive) | -0.0469 (inactive) | 0.379 (inactive) | 2.35 (inactive) | 1.98 (inactive) | 0.158 (inactive) | 0.793 (inactive) | 0.43 | 0.271 |
| CC[C@@H]1C=C(C(=O)O)[C@H](c2ccc(Br)cc2)N1S(=O)(=O)c1ccc(C)cc1 | -0.386 | -0.14 (inactive) | -0.459 (inactive) | -0.412 (inactive) | -0.116 (inactive) | -0.716 (inactive) | -0.593 (inactive) | 0.295 (inactive) | -1.51 | 0.157 |
| CC(C)NC(=O)[C@@]1(c2ccc([N+](=O)[O-])cc2)CC(=O)N(C2CCCCC2)[C@@H]1c1ccc(CO)cc1I | -0.752 | -0.148 (inactive) | 0.507 (inactive) | 0.968 (inactive) | -0.0469 (inactive) | 1.4 (inactive) | 0.543 (inactive) | 0.0026 (inactive) | 0.636 | -0.177 |
| CN(C)CCCCCCNC(=O)[C@@H]1C[C@@H]2C(=O)N[C@@H](Cc3ccccc3)C(=O)N2[C@@H]1c1ccc(O)cc1 | -0.591 | -0.58 (inactive) | -1.09 (inactive) | 0.0288 (inactive) | -0.0059 (inactive) | 0.179 (inactive) | -0.725 (inactive) | -1.25 (inactive) | -0.974 | 0.458 |
| COCCOC(=O)N1C(=O)[C@@]2(c3cc(C#CCCO)ccc31)[C@H](C(=O)N1CCCCCCC1)[C@H]1C(=O)O[C@H](c3ccccc3)[C@H](c3ccccc3)N1[C@@H]2c1ccc(OCCO)cc1 | 0.902 | 0.849 (inactive) | 0.368 (inactive) | 0.047 (inactive) | 1.56 (inactive) | 2.32 (inactive) | -0.0574 (inactive) | 0.215 (inactive) | -2.44 | 1.06 |
| CC(C)[Si](C#Cc1ccc(Oc2ccccc2)cc1)(O[Si](C#Cc1ccc(Oc2ccccc2)cc1)(C(C)C)C(C)C)C(C)C | 0.0013 | 1.95 (inactive) | 0.698 (inactive) | 0.936 (inactive) | -0.133 (inactive) | 1.88 (inactive) | 0.879 (inactive) | 0.3 (inactive) | 0.603 | -0.0009 |
| CC(C)NC(=O)[C@@H]1c2ccccc2C(=O)N(C2Cc3ccccc3C2)[C@H]1c1ccc(CO)cc1 | 0.785 | 0.0928 (inactive) | 1.16 (inactive) | -0.427 (inactive) | -0.0528 (inactive) | 0.744 (inactive) | 0.859 (inactive) | 0.95 (inactive) | 1.59 | 0.133 |
| O=C1[C@@]23C=C(Br)[C@H](C[C@@H]2CCOC3)[C@@]12CO2 | 0.165 | -1.85 (inactive) | 0.0335 (inactive) | -0.0887 (inactive) | 0.261 (inactive) | -0.0503 (inactive) | 0.297 (inactive) | 0.319 (inactive) | 0.428 | 0.188 |
| C[N+](C)(C)CCCC[C@@H]1NC(=O)[C@H]2C[C@@H](C(=O)NCCCCCCNC(=O)CS)[C@@H](c3cccc(OCCO)c3)N2C1=O | -0.191 | 0.578 (inactive) | -0.0499 (inactive) | 0.459 (inactive) | -0.0896 (inactive) | 0.293 (inactive) | 0.474 (inactive) | 0.645 (inactive) | -0.442 | -0.227 |
| NC(=O)NCC#Cc1ccc2c(c1)[C@]1(C(=O)N2)[C@H](C(=O)Nc2nc3ccccc3s2)[C@H]2C(=O)O[C@H](c3ccccc3)[C@H](c3ccccc3)N2[C@@H]1c1ccccc1OCCO | 0.446 | 0.32 (inactive) | -0.784 (inactive) | 2.26 (inactive) | 1.6 (inactive) | 1.8 (inactive) | -0.846 (inactive) | -0.728 (inactive) | -0.651 | 0.711 |
| O=C1O[C@@H](c2ccccc2)[C@@H](c2ccccc2)N2[C@@H](c3ccccc3OCCO)[C@]3(C(=O)Nc4ccc(C#CC5=CCCCC5)cc43)[C@@H](C(=O)N3CCCCCCC3)[C@H]12 | -0.868 | 0.98 (inactive) | -6.31 (inactive) | -0.35 (inactive) | 1.63 (inactive) | 1.19 (inactive) | -0.994 (inactive) | -0.576 (inactive) | -4.11 | 1.56 |
| COC(=O)c1c(CC[C@@H](CO)NC(=O)NCCn2cc(C3(O)CCCC3)nn2)oc(C(C)=O)c1C(=O)OC | -0.777 | -0.394 (inactive) | -0.691 (inactive) | -0.35 (inactive) | 0.173 (inactive) | -0.77 (inactive) | -0.426 (inactive) | -0.828 (inactive) | -0.581 | -0.0343 |
| CCCC[C@@H]1C[C@H]1[C@@H](NC(=O)C(C)(C)C)c1ccc(C(F)(F)F)cc1 | -0.549 | 0.594 (inactive) | -0.858 (inactive) | -3.55 (inactive) | 3.07 (inactive) | 1.17 (inactive) | -0.483 (inactive) | -0.631 (inactive) | 2.01 | 0.0256 |
| COC(=O)[C@@]1(Cc2ccc(F)cc2)[C@H]2c3cc(C(=O)N4CCCC4)n(CCCNc4ncc(C(F)(F)F)cc4Cl)c3C[C@H]2CN1C(=O)c1ccccc1 | -0.461 | 2.05 (inactive) | -2.38 (inactive) | 0.308 (inactive) | 1.03 (inactive) | 1.65 (inactive) | -0.645 (inactive) | -0.681 (inactive) | -2.34 | 0.426 |
| NC(=O)N1C(=O)C2C(C1=O)C1C=C(c3ccc(CO)cc3)C2C(c2cccs2)N1Cc1cccc(OC(F)(F)F)c1 (stereo not given) | -0.532 | -4.02 (inactive) | -0.683 (inactive) | -8.36 (active) | -0.79 (inactive) | -1.87 (inactive) | -5.27 (inactive) | -4.66 (inactive) | -0.452 | 0.278 |
| OCCCC1=CC(c2cccs2)N(Cc2cc3c(cc2Br)OCO3)CC1 (stereo not given) | -0.429 | -2.09 (inactive) | -0.643 (inactive) | -0.966 (inactive) | 0.531 (inactive) | -0.174 (inactive) | -0.341 (inactive) | -0.681 (inactive) | -0.829 | 0.019 |
| COCCCNC(=O)[C@@H]1c2ccccc2C(=O)N(Cc2ccccc2Cl)[C@H]1c1ccc(CO)cc1 | -0.378 | -0.259 (inactive) | 0.655 (inactive) | -0.636 (inactive) | 0.692 (inactive) | -1.02 (inactive) | 0.987 (inactive) | 1.16 (inactive) | 0.871 | 0.78 |
| COC(=O)[C@]1(CCC(=O)OC(C)(C)C)N=C(c2ccc(OCCCO)cc2)O[C@@H]1c1ccccc1CN=[N+]=[N-] | -1.72 | 1.01 (inactive) | -5.09 (inactive) | 0.965 (inactive) | 1.53 (inactive) | 1.84 (inactive) | 0.637 (inactive) | -0.721 (inactive) | -4.68 | -0.0773 |
| C=CCOC(=O)[C@H]1[C@@H]2C(=O)O[C@@H](c3ccccc3)[C@@H](c3ccccc3)N2[C@@H](c2ccc(OCCOC(=O)[C@H]3C[C@H]4C(=O)N[C@@H](CCCCN(C)C)C(=O)N4[C@H]3c3ccc(O)cc3)cc2)[C@]12C(=O)Nc1ccc(I)cc12 | 0.0141 | -0.526 (inactive) | -0.934 (inactive) | 0.341 (inactive) | 0.739 (inactive) | -0.0228 (inactive) | -0.624 (inactive) | -1.24 (inactive) | -0.973 | -0.0819 |
| COc1ccc(C#Cc2ccc3c(c2)[C@]2(C(=O)N3)[C@H](C(=O)NC[C@H](O)c3ccccc3)[C@H]3C(=O)O[C@H](c4ccccc4)[C@H](c4ccccc4)N3[C@@H]2c2ccc(O)cc2)cc1 | -0.475 | -0.26 (inactive) | -2.61 (inactive) | 0.843 (inactive) | 0.971 (inactive) | 2.29 (inactive) | 0.0945 (inactive) | 0.51 (inactive) | -3.97 | 0.262 |
| COCCOC(=O)N1C(=O)[C@@]2(c3cc(C#CC4(O)CCCCCC4)ccc31)[C@H](c1ccccc1OCCO)N1[C@H](c3ccccc3)[C@H](c3ccccc3)OC(=O)[C@H]1[C@@H]2C(=O)N1CCN(c2ncccn2)CC1 | -0.645 | 1.61 (inactive) | -0.349 (inactive) | 0.122 (inactive) | 2.03 (inactive) | 2.39 (inactive) | 0.0296 (inactive) | 0.946 (inactive) | -0.874 | 0.0774 |
| C=C[C@H](OC)[C@@H](OC(=O)Nc1ccc(OC)cc1)c1ccc(O)c(F)c1 | -0.709 | -3.76 (inactive) | -1.78 (inactive) | -1.89 (inactive) | 1.05 (inactive) | 0.974 (inactive) | 1.41 (inactive) | 0.98 (inactive) | 1.69 | 0.0623 |
| C=CCC(OC(C)=O)[C@@H]1[C@@H](N(Cc2cccc3ccccc23)C(=O)c2ccc(-c3ccccc3)cc2)c2cc(OCCCO)ccc2N1C(=O)c1ccc2ccccc2c1 (stereo not given in full) | 0.256 | 1.04 (inactive) | 0.163 (inactive) | -0.149 (inactive) | 0.845 (inactive) | 0.132 (inactive) | 0.0986 (inactive) | 0.295 (inactive) | 1.23 | 0.0463 |
| C=CCNC(=O)[C@H]1[C@@H]2C(=O)O[C@@H](c3ccccc3)[C@@H](c3ccccc3)N2[C@@H](c2ccccc2OCCO)[C@]12C(=O)Nc1ccc(C#CCCO)cc12 | -0.349 | 1.22 (inactive) | -0.942 (inactive) | 2.6 (inactive) | 0.462 (inactive) | 2.33 (inactive) | -0.393 (inactive) | -0.445 (inactive) | -0.969 | 1.02 |
